Measured values as given in PubChem BioAssay (NCI).
Compounds without any hit were thinned out: in the full panel of roughly 79,000, 15% have a hit. The source made the active and inactive calls. Cut-off read from the data, not from the text of the source: active = growth inhibition above about 70%; inactive = the rest.

Experiments:
[1] = NCI Yeast Anticancer Drug Screen. Data for the rad50 strain (AID 155);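 note: 0% = growth of vehicle-only cultures of the same strain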; settings: S. cerevisiae rad50 strain growth inhibition; at 50.0 µM; hits give high values
Summary of the method: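 Inhibition values express reduced yeast growth in compound-treated cultures relative to vehicle-treated controls.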

[2] = NCI Yeast Anticancer Drug Screen. Data for the mec2-1 strain (AID 157); settings: S. cerevisiae mec2-1 strain, at 50.0 µM, hits give high values
Summary of the method: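 mec2-1 yeast strain, carrying an alteration in DNA damage repair or cell cycle control, was exposed to compounds; growth inhibition was measured relative to vehicle-treated controls.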

[3] = NCI Yeast Anticancer Drug Screen. Data for the sgs1 mgt1 strain (AID 161);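 note: 0% = growth of cultures given vehicle only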; settings: S. cerevisiae sgs1 mgt1 strain, at 50.0 µM, hits give high values
Summary of the method: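 Compounds are added to genetically altered yeast, and growth is compared with cultures given vehicle alone to give percent inhibition.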

[4] = NCI Yeast Anticancer Drug Screen. Data for the cln2 rad14 strain (AID 165);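 note: 0% = growth equal to vehicle treated cultures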; settings: S. cerevisiae cln2 rad14 strain, at 50.0 µM, hits give high values
Summary of the method: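 Yeast carrying cln2 and rad14 alterations (cell cycle control and DNA damage repair) were exposed to compounds. Growth inhibition was measured against vehicle-treated controls.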

[5] = NCI Yeast Anticancer Drug Screen. Data for the bub3 strain (AID 167); settings: S. cerevisiae bub3 mutant strain, at 50.0 µM, hits give high values
Summary of the method: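 Steps: expose the mutant yeast strain to compound; grow alongside vehicle-treated cultures; measure growth; express inhibition against the vehicle cultures.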

[6] = NCI Yeast Anticancer Drug Screen. Data for the mlh1 rad18 strain (AID 175); settings: S. cerevisiae mlh1 rad18 strain growth inhibition; at 50.0 µM; hits give high values
Summary of the method: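 Growth inhibition of the yeast strain was measured after compound exposure and expressed relative to vehicle-treated controls. The strain carries defined defects in DNA damage repair.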

Measured: growth inhibition

COc1ccc(OC)c2nc3c(C(=O)NCCN(C)C)cccc3nc12
inactive: [1] -15.7% | [2] -25.5% | [3] -55.7% | [4] -35.2% | [5] -31.4% | [6] -68.1%

C=CCC(OC(=O)CC)c1ccc2c(c1)OCO2 (stereo unspecified)
inactive: [1] 7.3% | [2] -11.6% | [3] 5% | [4] 4.05% | [5] 9.3% | [6] -11.9%

Cc1ccc(N=CN(C)C)c(Cl)c1
inactive: [1] -4.5% | [2] 0.8% | [3] 4.6% | [4] -16.8% | [5] -7.4% | [6] -23.1%

NC(=O)CCCc1ccc2oc3ccccc3c2c1
inactive: [1] 13.4% | [2] -4.05% | [3] 9.05% | [4] 6.55% | [5] 22.8% | [6] 35.4%

O=CNCCNC=O
inactive: [1] 0.05% | [2] -2.25% | [3] -15% | [4] -12.7% | [5] 0.65% | [6] -1.85%

CC1(C)N=C(N)NC(Nc2ccccc2)=N1
inactive: [1] -0.2% | [2] -6.5% | [3] -27.6% | [4] -26.9% | [5] -10.8% | [6] -0.05%

O=c1oc2ccccc2c(O)c1C(c1cc(OCc2ccccc2)cc(OCc2ccccc2)c1)c1c(O)c2ccccc2oc1=O
inactive: [1] -12.1% | [2] -2.85% | [3] -2.1% | [4] -19.4% | [5] -11.7% | [6] -16.6%

N#Cc1ccc(OC(=O)Nc2cccc(Cl)c2Cl)cc1
inactive: [1] -3.7% | [2] -25.4% | [3] 2.95% | [4] 15.7% | [5] 0.55% | [6] -9.45%

CCOC1OC(C(O)CO)C(O)C1O (stereo unspecified)
inactive: [1] -16.9% | [2] -18.8% | [3] 5.25% | [4] -39.9% | [5] -18% | [6] -17%

CC(=O)NNC(=S)N/C=C(\C#N)c1nc2ccccc2s1
inactive: [1] 22.2% | [2] 12.2% | [3] -17.2% | [4] 18.4% | [5] -10.7% | [6] 12.1%

NC(=O)CS(=O)Cc1cccc(Br)c1 (stereo unspecified)
inactive: [1] -13.9% | [2] -11.2% | [3] -17.6% | [4] 7.35% | [5] -1.5% | [6] 6.5%

CN/N=C(/c1nc2ccc([N+](=O)[O-])cc2[nH]c1=O)C(O)c1ccc(C(O)/C(=N\NC)c2nc3ccc([N+](=O)[O-])cc3[nH]c2=O)cc1 (stereo unspecified)
inactive: [1] 31.2% | [2] -5.55% | [3] 0.6% | [4] -26.2% | [5] -3.85% | [6] 19.4%

Cc1cccc(NC(=O)c2cccc([N+](=O)[O-])c2C(=O)O)c1C
inactive: [1] 4.8% | [2] 11.9% | [3] 3.75% | [4] -7.15% | [5] 25.6% | [6] 10.8%

OC(CNC1CC2CCC1C2)COc1cccc2ccccc12 (stereo unspecified)
active: [3] 76.5% | [6] 82.4%
inactive: [1] 68.4% | [2] 42.9% | [4] 52.4% | [5] 51%

COc1ccccc1C(CC(=O)c1ccccc1)Sc1ccccc1N (stereo unspecified)
inactive: [1] 26.9% | [2] 33.9% | [3] 38.8% | [4] 4.1% | [5] 26.4% | [6] 12.3%

CC(O)C1OC(O)C2OC(C)(C)OC12 (stereo unspecified)
inactive: [1] 20.1% | [2] 17.4% | [3] 16.4% | [4] -4.35% | [5] 14.6% | [6] 7.9%

O=C(CCC(CCC(=O)c1ccccc1)[N+](=O)[O-])c1ccccc1
inactive: [1] 3.15% | [2] -10.8% | [3] 7.65% | [4] 4.55% | [5] 14.2% | [6] 20.5%

CCOC(=O)/C(=C/c1cn(C(C)=O)c2ccccc12)P(C)(=O)OCC (stereo unspecified)
inactive: [1] 33.2% | [2] 52.5% | [3] 55.5% | [4] 40% | [5] 53.5% | [6] 22.2%

CCCCOC(=O)C1=NNC(=O)C1
inactive: [1] -17.6% | [2] -17.9% | [3] -11.9% | [4] -10.1% | [5] -12.3% | [6] -11.9%

CC1NC(C)SC(C)S1 (stereo unspecified)
inactive: [1] -9.15% | [2] -23.6% | [3] 0.15% | [4] -16.1% | [5] -0.7% | [6] 36.8%

Cn1c2c(c(=O)n(C)c1=O)CCC(=O)N2
inactive: [1] 4.95% | [2] 0.7% | [3] -6.5% | [4] -32.6% | [5] -2.4% | [6] -9.4%

O=C(O)c1ccccc1NC(C(=O)O)c1ccccc1 (stereo unspecified)
inactive: [1] -13.1% | [2] -4.25% | [3] -27.4% | [4] 9.1% | [5] -18.9% | [6] -11.7%

CC(C)C1=C(Cc2ccccc2)C(=O)O/C1=C\c1cc(Cl)c(O)c(Cl)c1
inactive: [1] 19.9% | [2] 8% | [3] 24.6% | [4] 25.6% | [5] 32.5% | [6] -30.9%

CCOC(=O)NC(=S)Nc1cn(C)cc1[N+](=O)[O-]
inactive: [1] 3.2% | [2] -5.9% | [3] 8.8% | [4] 1.9% | [5] 3.65% | [6] 11.7%

CSc1ccc2c(cc1=O)[C@@H](NC(C)=O)CCc1cc(O)c(O)c(O)c1-2
inactive: [1] 7.1% | [2] 12.3% | [3] 18.1% | [4] 4.85% | [5] 17.4% | [6] 22.8%

CCCCCC(=O)C(C)=O
inactive: [1] -22.8% | [2] -5.9% | [3] -0.9% | [4] -20.8% | [5] -20.8% | [6] -12.2%

CN(C)C(=O)Sc1ccc([N+](=O)[O-])cc1
inactive: [1] 4.75% | [2] -12.8% | [3] -14.6% | [4] -45.5% | [5] 4.6% | [6] -19.8%

c1ccc2c3c(ccc2c1)OCCOCCOc1ccc2ccccc2c1-3
active: [1] 76.7% | [2] 84.8% | [3] 76.5% | [5] 91.9% | [6] 86%
inactive: [4] 8.5%

O=C1CCSC(=S)N1c1ccc(F)cc1F
inactive: [1] 18% | [2] 4.65% | [3] 18.4% | [4] 28.9% | [5] 4.7% | [6] -1.15%

O=c1oc2cc(O)ccc2cc1-c1nc2ccccc2o1
inactive: [1] -2.1% | [2] -10.8% | [3] -31.2% | [4] 14.1% | [5] 2.75% | [6] -4.1%

O=C(N/N=C\c1cccc(O)c1)c1ccncc1
inactive: [1] 1.75% | [2] 11.9% | [3] -37.5% | [4] -19.4% | [5] 3% | [6] -1.05%

C[N+](C)(C)Cc1ccc2ccccc2c1CC(O)(c1ccccc1)c1ccccc1
inactive: [1] 16.6% | [2] -0.6% | [3] 19.1% | [4] 4.85% | [5] 1.95% | [6] 9.8%

CCC(CC)=NNS(=O)(=O)c1cccc2ccccc12
inactive: [1] 10.7% | [2] -12.4% | [3] -11.7% | [4] -15.7% | [5] -17.9% | [6] -0.1%

CC(=O)OCC1OC(N=[N+]=[N-])C(OC(C)=O)C(OC(C)=O)C1OC1OC(COC(C)=O)C(OC(C)=O)C(OC(C)=O)C1OC(C)=O (stereo unspecified)
inactive: [1] -19.1% | [2] -29.9% | [3] -16.2% | [4] -0.35% | [5] 5.55% | [6] -17.1%

Cc1ccc(NC(Nc2ccc(C)c(Cl)c2)C(Cl)(Cl)Cl)cc1Cl
inactive: [1] 9.65% | [2] -24% | [3] -5.7% | [4] -7.7% | [5] 5.75% | [6] -15.3%

[N-]=[N+]=Nc1cc(=O)n(-c2ccccc2)c(=O)n1-c1ccccc1
inactive: [1] 9.5% | [2] 8.75% | [3] 13.3% | [4] 21.6% | [5] 10.3% | [6] 32.2%

O=C1C=C(N2CCCC2)c2ccccc21
inactive: [1] 15.4% | [2] -9.25% | [3] 3.85% | [4] -18.9% | [5] -27.6% | [6] 12.8%

NS(=O)(=O)c1ccc(NC(=O)Nc2cccc(C(F)(F)F)c2)cc1
inactive: [1] 23.9% | [2] 2.55% | [3] 12.8% | [4] 12.3% | [5] 23.8% | [6] 9.85%

CCN(CC)C(=O)CCC1(C)OCCO1
inactive: [1] -4.8% | [2] -12.1% | [3] -25.3% | [4] 56.4% | [5] -13.9% | [6] 6.45%

CN(C)CCNc1ccc(NCCN(C)C)c2c1C(=O)c1ncsc1C2=O
inactive: [1] -8.15% | [2] -0.8% | [3] 14.2% | [4] 8.35% | [5] 2.1% | [6] -16.8%

Cc1ccc2c(c1)C(=O)c1ccccc1C2=O
inactive: [1] 7.8% | [2] 1.05% | [3] 1.9% | [4] 11.9% | [5] 52% | [6] 6%
